# E coli growth-1 – reduces bacterial viability in AddAB counter-screen | E. coli V3065 growth, OD600 absorbance, 18 h | inhibition, % at 11.9 µM | hit rate 0.27% among 330,000;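 active means inhibition above the campaign's mean inhibition across all tested compounds plus 3 SD, cut at about 9.9% in these data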;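 further: uninfected addAB+ strain grown without phage in ampicillin broth; 0% = DMSO wells and 100% = ciprofloxacin 0.95 µg/ml wells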
# E coli growth-2 – inhibitors of Escherichia coli growth | OD600 absorbance (concentration not given with the values) | hit rate 0.21% among 330,000 | OD600, 23 h; hits give low values;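 active means OD600 absorbance below the run mean of sample wells minus 3.6 SD, in any replicate, cut at about 0.56 in these data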
# Tat transport – inhibitors of E. coli Tat protein transport; E. coli MC4100 TorA-mCherry Tat export, fluorescence; inhibition, % at 10 µM; hit rate 0.036% among 340,000; AID 488895;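 active means mean replicate inhibition at least 50% and at least half of replicates individually reaching 50%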;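 further: exported cargo escapes ClpAP degradation while cytoplasmic cargo is degraded and loses fluorescence; 0% = median of neutral control wells and 100% = median of NaSCN control wells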
# AddAB inh – less growth of phage-infected E. coli with AddAB. hit rate 0.29% among 330,000. inhibition, % at 11.9 µM. E. coli expressing H. pylori AddAB, absorbance growth; in the data active means inhibition above about 12%;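 further: 0% = vehicle wells of infected cells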
# phage Ecoli inh – E. coli growth loss with phage present. inhibition, % at 11.9 µM. hit rate 0.26% among 360,000. growth absorbance; in the data active means inhibition above about 11%
# RecBCD conf – growth loss of phage-infected V66 E. coli, RecBCD confirmation screen; AID 651982; hit rate 45% among 890; inhibition, % at 11.9 µM; E. coli V66 + T4 2- phage, growth OD; shares compounds with phage Ecoli inh;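 active means mean inhibition over triplicates exceeding the hit threshold derived in the original primary screen, cut at about 11% in these data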
# Ecoli viability – bacterial viability inhibition counter-screen for RecBCD; shares compounds with phage Ecoli inh; E. coli viability, absorbance (OD) growth; inhibition, % at 11.9 µM; hit rate 29% among 890; in the data active means inhibition above about 20%;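 further: E. coli strain V66 grown with compound alone and no phage infection; 0% = bacteria with DMSO vehicle only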
# AddAB counter – growth loss of phage-infected AddAB E. coli, RecBCD counter-screen | E. coli expressing H. pylori AddAB + T4 phage, OD growth; gene 2 mutant T4, recBCD-deleted host | AID 651984 | hit rate 45% among 890 | shares compounds with phage Ecoli inh | inhibition, % at 11.9 µM;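 active means mean inhibition above the solvent-only control wells' mean plus 3 SD, cut at about 22% in these data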;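 further: higher means less bacterial growth from phage killing when AddAB is blocked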
# * = called active by the depositor; i = inactive; · = no result shown. This is a sample that favours compounds with a hit; in the whole collection about 0.51% have one here.
SMILES,E coli growth-1,E coli growth-2,Tat transport,AddAB inh,phage Ecoli inh,RecBCD conf,Ecoli viability,AddAB counter
O=C(/C=C/c1ccc([N+](=O)[O-])cc1)c1ccccc(=O)c1O,·,·,10.6,·,16.5*,10.2,12.2,-0.6
CCC(C)NC(=O)C1c2ccccc2C(=O)N1Cc1cc(OC)ccc1OC (stereo not given),1.4,0.72,2.9,-0.5,14.1*,1.3,0.7,3.0
Cc1nc(N)nc(N)c1/C=C/C(C)(C)c1ccc(Cl)cc1,·,0.069*,22.7,·,99.9*,81.7*,89.3*,99.6*
CCC(C)=NNc1nc2c(c(=O)[nH]c(=O)n2C)n1Cc1ccccc1,·,0.68,·,·,·,·,·,·
CCCCNC(=O)N(O)C1N(N=Cc2ccccc2O)C(=S)SC1(C)C (stereo not given),·,0.69,·,·,·,·,·,·
CCOc1ccc(C(Nc2cccnc2)c2cc(Cl)c3cccnc3c2O)cc1 (stereo not given),19.7*,0.688,0.7,9.7,17.2*,2.1,5.0,5.9
CC(C)c1ccc(NC(=O)CSc2nc3ncccc3[nH]2)cc1,3.0,0.679,17.7,2.7,8.4,·,·,·
COc1ccccc1C(=O)NNC(=S)NC(=O)c1cccs1,-0.2,·,8.2,3.9,0.6,·,·,·
COc1cccc(OCC(=O)NNC(=O)c2ccc3ccccc3c2O)c1,·,0.708,-5.0,·,15.3*,4.5,7.0,14.4
CCOC(=O)C1C2COc3ccc(Cl)cc3C2N2C(=O)CN(C)C(=O)[C@@]12C (stereo not given in full),·,0.634,·,·,·,·,·,·
CCCCOC(=O)c1ccc(NC(=NS(=O)(=O)c2ccccc2)c2ccccc2)cc1,·,0.717,·,·,·,·,·,·
O=C(Nc1ccc(Cl)cn1)c1ccc([N+](=O)[O-])o1,·,0.496,-28.2,·,18.1*,7.0,8.0,96.3*
Cc1cn(C2CCC(CO)O2)c(=O)[nH]c1=O (stereo not given),·,0.562,-1.5,·,24.1*,20.4*,11.9,60.2*
CC(=NNC(=O)C1(C)CC1(Br)Br)c1ccc(NC(=O)C2CCC2)cc1 (stereo not given),·,0.664,·,·,·,·,·,·
CCN(CC)S(=O)(=O)c1cccc(C(=O)NN=Cc2ccc(O)c(O)c2O)c1,·,0.664,·,·,·,·,·,·
CCC(=O)Nc1ccc(CCC(=O)N2CCCC2)cc1,0.3,0.659,2.6,2.5,23.6*,-2.1,-2.6,-0.1
Cc1onc(-c2ccccc2)c1C(=O)NN=Cc1cc(Cl)cc(Cl)c1O,·,·,·,·,11.2*,-1.1,0.7,1.8
CN1CCc2c(sc(N=Cc3cc(C(C)(C)C)ccc3O)c2C#N)C1,·,0.661,·,·,·,·,·,·
CCC(=O)NC(c1ccc(C)cc1)c1cc([N+](=O)[O-])c2cccnc2c1O (stereo not given),-0.7,0.714,0.5,2.2,2.4,·,·,·
O=C(CSc1ncccn1)Nc1ccc2c(c1)OCO2,-0.5,0.714,5.7,1.2,1.5,·,·,·
CCCNC(=O)c1nc(C)c(C)nc1C(=O)Nc1cccc(Cl)c1,-2.0,0.651,-0.7,-1.2,67.1*,-1.7,-2.3,-4.1
O=C(Cc1nc2ccccc2[nH]1)NN=Cc1ccccc1,·,0.725,·,·,·,·,·,·
CN(C)c1ccc(C=c2c3ccccc3n3c2c2c([n+]3C)CCCC2)cc1,·,·,14.0,·,61.6*,71.7*,97.2*,101.4*
O=C(O)c1nn(CCSc2ccccc2F)c(=O)c2ccccc12,0.1,0.701,-4.0,-1.1,36.7*,-5.3,-5.5,-0.2
O=S(=O)(Oc1ccccc1)c1cccnc1,-0.8,0.702,1.3,-0.9,100.7*,-2.7,-2.4,-2.8
SMILES,E coli growth-1,E coli growth-2,Tat transport,AddAB inh,phage Ecoli inh,RecBCD conf,Ecoli viability,AddAB counter
Cc1cccc(NC(=O)c2ccc([N+](=O)[O-])o2)c1C,3.2,0.702,-6.4,2.8,4.4,·,·,·
CC[n+]1ccccc1/C=C1\Sc2ccc(C)cc2N1C,1.6,0.641,-1.9,1.8,0.1,·,·,·
CCC(=O)Nc1sc(Cc2ccc3c(c2)OCO3)c(C)c1C(N)=O,-1.9,0.661,-2.9,-0.4,-0.1,·,·,·
COc1cc(N(C)C)ccc1C=c1c2ccccc2n2c1cc(-c1ccccc1)[n+]2C,·,·,i,·,27.6*,32.3*,36.1*,97.2*
COc1ccc(-c2oc3ccccc3c(=O)c2OC(C)=O)cc1,12.0*,0.604,-2.1,12.1,11.3*,7.3,9.3,12.6
c1nc(SSc2ncnc3nc[nH]c23)c2[nH]cnc2n1,·,·,-20.2,·,24.2*,58.0*,57.8*,75.0*
CC(C)(C)OC(=O)NC(C(=O)OC(C)(C)C)c1ccc(Br)cc1 (stereo not given),·,0.653,·,·,·,·,·,·
COc1nccnc1NS(=O)(=O)c1ccc(N=Cc2c(C)[nH]n(-c3ccc(Cl)cc3)c2=O)cc1,4.7,0.678,·,3.2,6.5,·,·,·
CN(C)C(=O)N1CCC(C(=O)NCc2ccc(F)cc2)CC1,-1.2,0.728,-7.0,1.4,46.2*,-3.2,-2.2,-2.4
Oc1c(C(Nc2ccccn2)c2cccnc2)cc(Cl)c2cccnc12 (stereo not given),10.3*,0.675,2.3,11.8,17.5*,1.9,4.9,17.3
OCC1OC(n2cnc3c(=S)nc[nH]c32)CC1O (stereo not given),·,0.71,5.9,·,17.9*,1.1,-1.5,-1.6
O=C1C2C3C=CC(C4CC34)C2C(=O)N1/N=C/c1ccc([N+](=O)[O-])o1 (stereo not given),3.4,·,-4.4,7.4,6.6,·,·,·
CCOc1ccc(OCC(=O)Nc2ccccc2C(F)(F)F)cc1,0.0,0.715,2.3,-1.2,4.1,·,·,·
CC(=NO)c1cc(Cl)cc(Cl)c1O,·,0.595,·,·,·,·,·,·
Nc1nc(=S)c2ncn(C3OC(CO)CC3O)c2[nH]1 (stereo not given),·,·,-2.8,·,11.5*,11.9*,11.1,37.8*
CCN1CCN(Cc2ccc(NC(=O)c3ccc(C)c(NC(=O)CC4NC(=O)C(Cc5ccccc5)NC4=O)c3)cc2C(F)(F)F)CC1 (stereo not given),·,0.685,·,·,·,·,·,·
Cc1cccc(Nc2nnc(SCc3cn4ccsc4n3)s2)c1,-0.5,0.642,-7.2,4.7,16.6*,9.0,10.9,15.7
Nc1nnc(-c2ccc([N+](=O)[O-])o2)s1,·,0.0685*,-21.1,·,91.7*,100.1*,101.7*,99.7*
O=C(CNC(=O)c1ccccc1)NN=Cc1ccc([N+](=O)[O-])o1,·,0.582,·,·,·,·,·,·
O=[N+]([O-])c1ccc2nc(-c3ccc(Cl)cc3)[nH]c2c1,2.8,0.556,-1.3,9.6,11.1*,3.4,5.5,8.6
COc1ccc(Oc2ccc(C=NNC(=O)c3cccnc3)cc2[N+](=O)[O-])cc1,·,0.67,·,·,·,·,·,·
N#CCCN(C(=O)COC(=O)C1=NNC(=O)CC1)c1ccccc1,0.4,0.614,-4.8,1.0,11.0*,-1.9,-2.6,-5.0
CN(CC(=O)Nc1cccc(F)c1)C(=O)CC1CCCCC1,-1.1,0.631,4.4,-3.6,11.3*,1.6,1.0,5.2
